From PubChem
A selection: hits, their analogues and other compounds. The true share with any hit is near 4.7%.
D1 agonist – activates the human D1 dopamine receptor. HEK293 T-REx D1 cells, calcium flux, agonist mode. activation, % at 2 µM. actives 1% (n = 360,000); also: 0% is about no effect
Target sequence (P21728 whole entry, looked up): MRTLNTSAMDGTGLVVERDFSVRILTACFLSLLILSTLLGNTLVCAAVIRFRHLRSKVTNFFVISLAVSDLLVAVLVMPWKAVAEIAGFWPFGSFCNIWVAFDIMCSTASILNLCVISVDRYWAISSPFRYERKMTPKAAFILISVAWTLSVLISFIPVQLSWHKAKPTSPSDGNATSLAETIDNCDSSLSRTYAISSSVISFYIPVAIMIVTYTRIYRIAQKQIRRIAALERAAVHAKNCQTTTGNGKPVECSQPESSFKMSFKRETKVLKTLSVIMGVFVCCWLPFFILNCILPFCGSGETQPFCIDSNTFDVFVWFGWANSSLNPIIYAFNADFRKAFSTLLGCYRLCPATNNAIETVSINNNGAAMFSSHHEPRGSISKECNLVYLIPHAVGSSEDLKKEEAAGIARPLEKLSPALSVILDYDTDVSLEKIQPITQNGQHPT
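Inducible HEK293 T-REx D1 cells, force-coupled to calcium signalling, were plated at 4000 cells/well with tetracycline and held overnight at 30 C. After no-wash calcium dye loading, compound-evoked calcium rise over 180 s flagged agonists.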
TRHR enhancer – allosteric enhancers of human TRH receptor; P34981; TRHR cells, fluo-8 calcium fluorescence, EC20 TRH enhancement; enhancement, % at 2 µM; actives 0.66% (n = 360,000); AID 493056; in the data active = enhancement above about 30%; also: 0% is about no effect
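Enhancer read-out: after compound pinning and an initial kinetic agonist-mode read, an EC20 of TRH (10 nM final) was injected and fluo-8 calcium signal (Ex 480/Em 530) followed at 1 s/cycle for 100 cycles in TRHR-expressing cells.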
TRHR agonist – agonists of human TRH receptor; P34981; TRHR cells, calcium flux fluo-8, FDSS agonist mode; activation, % at 2 µM; actives 0.18% (n = 360,000); AID 493084; also: 0% is about no effect
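TRHR-expressing cells, plated overnight in medium with 10% serum, were loaded with fluo-8 calcium dye at room temperature. After a 10 s baseline, library compound was pin-added and calcium release was recorded kinetically (ex 480/em 530) as agonist response.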
D1 potentiator – enhances dopamine response at the human D1 receptor; HEK293 TREx D1 cells, calcium flux, dopamine EC20 potentiation; P21728; potentiation, % at 10 µM; actives 0.036% (n = 360,000); in the data active = potentiation above about 30%; also: 0% is about no effect
D1 antagonist – blocks dopamine activation of the human D1 receptor | HEK293 TREx D1 cells, calcium flux, dopamine EC80; hits give low values | P21728 | actives 3.2% (n = 360,000) | AID 504652 | activity change, negative = inhibition, % at 10 µM; in the data active = activity change below about -30%; also: % is scaled to controls: 0 for no effect and ±100 for the full control effect
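After overnight tetracycline induction at 30 C, force-coupled D1 HEK293 cells took up a no-wash calcium dye at room temperature. Compounds were added and monitored 180 s, and the response to EC80 dopamine was then recorded.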
The depositor's hits bear a star; / = no result shown; ! = a repeat was not active. Rule as the data show it, unless noted: active = activation above about 30%; inactive = the rest.

SMILES	D1 agonist	TRHR enhancer	TRHR agonist	D1 potentiator	D1 antagonist
CCc1ccc(C2=NN(C(=O)OC)C(O)(C(F)(F)F)C2)cc1 (centres undefined)	2	-2	0	-7	0
N#C/C(=C/c1ccc(O)cc1)C(=O)NCc1ccc(Cl)cc1	34*	13	2	-5	5
CC(C)CC(C(=O)O)C(C)CC(=O)Nc1ccn(-c2ccccc2)n1 (centres undefined)	2	-1	0	-1	-13
O=C(c1cc(Cl)nc2ccccc12)N1CCN(S(=O)(=O)c2cccc(C(F)(F)F)c2)CC1	-1	-13	0	-6	-33*
O=C(CCCCCNC(=O)N1CCn2c1nc1ccccc12)N[C@H](C(=O)O)c1ccccc1	0	7	0	1	6
COc1ccccc1N1CCN(CC(=O)c2ccc3ccn(C(C)=O)c3c2)CC1	1	17	-1	/	-76*
Cc1ccc(-c2nn(-c3ccccc3)cc2C2CC(c3cccs3)=NN2C(=O)CCCC(=O)O)cc1 (centres undefined)	1	-2	0	-7	-7
C=CCNC(=O)C1CC(=O)N(c2ccc(OCC(=O)Nc3ccc(C)cc3)cc2)C1 (centres undefined)	0	3	0	-11	-31*
CCn1c(=O)n(-c2ccc(F)c(Cl)c2)c(=O)c2c3c(sc21)CN(C(C)=O)CC3	-1	1	0	-5	7
O=C(O)CCCN1C(=O)/C(=C/c2ccc(-c3nc4ccccc4s3)o2)SC1=S	53*	17	2	11	56
CCOC(=O)c1ccc(NC(=O)Cn2nnc(-c3ccc(C(F)(F)F)cc3)n2)cc1	1	44*	0	-2	18
Cc1ccc(S(=O)(=O)NC2CC2)cc1	2	1	0	-6	3
Nc1c(C(=O)Nc2ccccc2Cl)c2ccccn2c1C(=O)c1ccccc1	-2	4	1	-2	1
CCOc1ccc(/C=N/OCC(=O)NC(c2ccccc2)c2ccccc2)cc1	33*	6	0	3	6
COc1cccc(C(C(=O)NC2CCCC2)N(Cc2ccco2)C(=O)c2ccco2)c1OC (centres undefined)	0	3	-1	-5	-37*
O=S(=O)(Nc1ccc(F)cc1)c1ccc(NS(=O)(=O)c2cccs2)cc1	1	-2	0	0	3
C#CCOCCOCCOCCNc1nc(N2CCN(C(=O)CCCCCCCCCCNC(=O)Cn3cc(CCCCCN)nn3)CC2)nc(N2CCN(C(=O)CCCCCCCCCCNC(=O)Cn3cc(C[C@@H](C)O)nn3)CC2)n1	26	0	1	43*	9
CSc1nccc(Oc2cccc(C#N)c2)n1	2	0	-1	-10	-33*
CCC(CO)Oc1cc(NC(=O)c2ccccc2)c2ncn(C(C)C)c2c1 (centres undefined)	1	-5	0	-1	-7
Cc1ccc(S(=O)(=O)Nc2ccc(Cl)cc2)cc1NC(=O)c1cc2c(s1)CCCC2	-2	32*	0	2	9
Cc1ccc(S(=O)(=O)N2CCN(C)CC2)cc1[N+](=O)[O-]	1	-5	1	-8	2
CCOc1ccccc1CNC(=O)CN(c1ccc(C)cc1)S(=O)(=O)N(C)C	-1	-12	0	1	-4
CCC(C)/C(C)=N/NC(=O)c1cn(-c2ccccc2)nc1-c1ccccc1 (centres undefined)	3	-8	1	-5	4
COc1ccc(NC(=O)c2cnn(-c3ccc(C)cc3)c2-n2cccc2)cc1Cl	4	-2	1	-4	-31*
CCOC(=O)c1ccccc1OC(=O)CS(=O)c1ccccc1[N+](=O)[O-] (centres undefined)	0	-1	-1	-1	-32*
SMILES	D1 agonist	TRHR enhancer	TRHR agonist	D1 potentiator	D1 antagonist
O=C(CSc1nnc(Cn2nnc3ccccc32)o1)N(Cc1ccc(F)cc1)c1ccccc1	2	-4	0	-3	-41*
COC(=O)c1ccc(OCC2c3cc(OC)c(OC)cc3CCN2C(=O)c2cccc(C)c2)cc1 (centres undefined)	3	-4	0	-2	-33*
Cc1ccc(OC(=O)c2cc(C)nn2C(C)(C)C)cc1	1	36*	0	-5	7
Cc1ccc(S(=O)(=O)n2nc(-c3ccc(Cl)cc3)nc2NCc2ccc(F)cc2)cc1	11	28	1	2	-48*
Cn1cccc1/C=C1\CC(C(C)(C)C)C/C(=C\c2cccn2C)C1=O (centres undefined)	123*	9	-3	2	-8
Cc1cc(OCC(=O)Nc2ccncc2)cc(C)c1Cl	9	2	0	0	8
CCCc1ccc(C(C)NC(=S)NCc2ccc(F)cc2)cc1 (centres undefined)	80*	-3	9	-5	-1
COCCn1c(=NC(=O)c2ccc3c(c2)OCCO3)sc2cc(C(=O)OC)ccc21	1	-2	0	2	4
Cc1cccc(C(=O)N2CCc3cc(-c4csc(NC(=O)CN5CCCC5)n4)ccc32)c1	7	2	0	7	-31*
COC(=O)C1=C(C)Nc2ncnn2C1c1ccc(OCc2ccccc2)cc1 (centres undefined)	4	-8	0	-5	-38*
CCN(CC)S(=O)(=O)c1ccc2oc(SCc3ccc(F)cc3)nc2c1	29	-1	-2	-8	-36*
CCc1ccc(CNC(=O)c2c3c(nc4ccccc24)C(=O)N(C2CCCCC2)C3)cc1	2	9	0	-1	13
Cc1cccc(NC(=O)CSc2nnc(-c3cc(C)n(-c4ccccc4)c3C)o2)c1C	0	-1	0	-8	-22
CCN(c1cccc(C)c1)S(=O)(=O)c1nnc(NC(=O)c2ccco2)s1	5	3	0	0	1
Cc1ccc(Cl)cc1N1CCN(C(=O)c2ccc(C)c(-n3c(C)nc4cccnc43)c2)CC1	69*	0	-1	3	-32*
Cc1oc2ncn(CC(C)C)c(=O)c2c1C(=O)N1CCN(c2ccc(F)cc2)CC1	-1	-10	0	0	11
COc1cc(C(=O)Nc2ccc3c(c2)C(=O)c2ccccc2C3=O)cc(OC)c1OC	4	5	-1	-7	-50*
CCC(=O)N1CCCC(C(=O)c2ccc(-c3ccccc3)cc2)C1 (centres undefined)	5	0	0	-6	-30*
Cc1cc(OCCCn2ccnc2)cc(C)c1Cl	8	-7	0	-9	-31*
COc1ccc(CNC(=O)COC(=O)c2n[nH]c3ccccc23)cc1	2	0	0	5	-6
CS(=O)(=O)N(CC(=O)NCC1CCCO1)c1cccc(Cl)c1 (centres undefined)	1	13	0	1	-6
CCOc1ccc(C2N(c3ccc(Cl)cc3)C(=O)C3CCCN32)cc1OC (centres undefined)	2	-1	1	-4	-42*
CCn1cc(C(=O)NCCc2ccc(OC)c(OC)c2)c(=O)c2cc(S(=O)(=O)N3CCC(C)CC3)ccc21	2	-9	1	4	-7
CCOC(=O)C1CCCN(CC(=O)Nc2nc(-c3ccccc3)cs2)C1 (centres undefined)	-1	-10	0	-3	-11
CCc1nn2c(=O)c(S(=O)(=O)Nc3ccc(OC)c(Cl)c3)c(C)nc2s1	11	-2	1	-2	6
N=C1/C(=C\c2ccc(-c3ccc(C(=O)O)cc3)o2)C(=O)N=C2SC=C(c3ccccc3)N12	38*	4	0	-5	-16
